# Compound activity as filed in PubChem.
# The sample as a whole holds a higher share of hits than the screen did.
# RE007 growth inh – qHTS Assay for Inhibitors of the HIV-1 protein Vpr; S. pombe RE007 Vpr strain, BacTiter-Glo ATP luminescence, 24 h; Potency, µM (doses to about 92.2 µM), for inactives: top-dose activity change, negative = less growth, usual class: inhibitors; 360,000 tested, 0.21% active; AID 651644, 2012; active = well fitted falling curve with a large enough effect; inconclusive = small, poorly fitted or top-dose-only effect; inactive = no such curve, though single readings can be large or run the other way; note: potency is the fitted concentration of half-maximal effect; % is set by controls: 0 for no effect and ±100 for the full control effect; nearly all actives have a fitted effect of over 50% in size
#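 Fission yeast strain RE007, carrying one chromosomally integrated HIV-1 vpr copy, was seeded at OD 0.01 in PMG+AL medium with 23 nL pinned compound. After 24 h at 30 °C and 99% humidity, viability was read by BacTiter-Glo luminescence.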
# Shiga inhibitor – A qHTS for Small Molecule Inhibitors of Shiga Toxin | Vero cells, Shiga toxin protein synthesis inhibition reporter | inhibition, % at 38.7 µM | 290,000 tested, 9.2% active; in the data active = inhibition mostly above about 28%, no sharp cut-off; inactive = mostly below about 43%; note: 0% is about no effect
# FBPA Giardia inh – qHTS Assay for Inhibitors of Fructose-1,6-bisphosphate Aldolase from Giardia Lamblia; A8B2U2; purified Giardia FBPA; Potency, µM (highest dose often 59.6 µM), for inactives: top-dose activity, negative = inhibition, usual class: inhibitors; 290,000 tested, 0.71% active; note: potency is the fitted concentration of half-maximal effect; % is set by controls: 0 for no effect and ±100 for the full control effect; nearly all actives have a fitted effect of over 55% in size
# Target sequence (A8B2U2 whole entry, looked up): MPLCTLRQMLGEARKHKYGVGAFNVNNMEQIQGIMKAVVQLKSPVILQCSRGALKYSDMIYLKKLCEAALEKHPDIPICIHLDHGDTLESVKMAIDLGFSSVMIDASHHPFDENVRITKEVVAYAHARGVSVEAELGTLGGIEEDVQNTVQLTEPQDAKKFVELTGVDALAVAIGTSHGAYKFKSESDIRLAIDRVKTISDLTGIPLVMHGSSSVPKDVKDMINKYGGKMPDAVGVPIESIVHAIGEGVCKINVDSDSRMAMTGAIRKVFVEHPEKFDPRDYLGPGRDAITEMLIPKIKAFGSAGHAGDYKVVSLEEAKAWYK
#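 Giardia FBPA (40 nM reagent) was preincubated 10 min at RT with compound (up to 57.5 uM final), then substrate plus GAPDH/TPI/NAD/arsenate coupling system with diaphorase/resazurin was added; resorufin fluorescence (525/598 nm) was read after 20 min.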
# TbPYK inhibitor – qHTS of Trypanosoma Brucei Inhibitors; pyruvate kinase (Trypanosoma brucei), Q57TT1; TbPYK enzyme, Kinase-Glo Plus ATP luminescence, 45 min; Potency, µM (titrated, usually from 76.8 µM), without a hit: top-dose activity, negative = inhibition, most hits filed as inhibitors; 410,000 tested, 0.12% active; AID 624173, 2012; note: potency is the fitted concentration of half-maximal effect; % is set by controls: 0 for no effect and ±100 for the full control effect; nearly all actives have a fitted effect of over 50% in size
#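 Enzyme and substrate buffer are dispensed first and compound is pin-transferred. ADP at 130 uM final then starts the reaction, which runs 45 min at room temperature. Detection reagent is added for 10 min before luminescence is imaged.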
# LmPK inhibitor – qHTS Assay for Inhibitors of Leishmania Mexicana Pyruvate Kinase (LmPK). Q27686. purified LmPK, Kinase-Glo ATP luminescence, 1 h. Potency, µM (series often up to 57.5 µM), inactives show at the highest dose activity change, negative = inhibition, actives largely listed as inhibitors. 290,000 tested, 0.37% active. AID 1721, 2009; note: potency is the fitted concentration of half-maximal effect; % is set by controls: 0 for no effect and ±100 for the full control effect
#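 Screened at intermediate enzyme activity to detect both inhibitors and activators: LmPK at 0.1 nM, with a 0.5 nM enzyme column as activation reference. PEP 0.5 mM, ADP 0.1 mM; ATP detected by luminescence after 1 h.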
# CHX counter – Cycloheximide Counterscreen for Small Molecule Inhibitors of Shiga Toxin; max response, %; AID 2314, 2010; cell reporter, cycloheximide protein synthesis inhibition counterscreen; 300,000 tested, 12% active; in the data active = max response mostly above about 13%, no sharp cut-off; inactive = mostly below about 14%; note: read at 38.3 µM for the half of the compounds with a filed dose; 0% is about no effect
# Starred values were filed as active, the others as inactive; ? = inconclusive; . = not tested or not shown. Unless noted, calls come from the whole dose curve; as a rule, active = well fitted curve in the direction sought with a large enough effect; inconclusive = small, poorly fitted or top-dose-only effect, or another doubt; inactive = no such curve, though single readings can be large; an effect the other way counts as inactive or inconclusive.
SMILES,RE007 growth inh,Shiga inhibitor,FBPA Giardia inh,TbPYK inhibitor,LmPK inhibitor,CHX counter
CCOC(=O)c1[nH]c2ccccc2c1NC(=O)NC(C)C,0.7%,10.6,2.0%,2.2%,0.0%,-0.6
CCCCSc1ncnc2c1ncn2C1CCCCO1 (stereo not drawn),0.3%,.,.,0.2%,.,.
Cc1cc(C)cc(NC(=O)Nc2ccc3ccccc3n2)c1,0.7%,10.5,5.6%,0.7%,-3.1%,-1.7
COc1ccc2oc(C(=O)OCC(=O)Nc3ccccc3)c(C)c2c1,-14.7%,34.7*,-1.0%,0.1%,-1.7%,29.1*
COc1cccc(C(=O)C2CCCN(Cc3ccccn3)C2)c1 (stereo not drawn),-21.7%,3.2,-2.6%,-20.0%,4.0%,-2.2
Cc1ccc(-n2ncc3c2CCCC3NC(=O)CCc2cnn(C)c2)cc1C (stereo not drawn),8.1%,11.4,.,3.0%,-4.5%,6.4
C[C@@H](NC(=O)[C@@H]1CCCN1C(=O)[C@@H]1CCCN1C(=O)OC(C)(C)C)c1ccccc1,11.2%,.,.,2.2%,.,.
CN(C)S(=O)(=O)c1cccc(NC(=O)C2Cc3ccccc3CN2C(=O)c2ccco2)c1 (stereo not drawn),-19.0%,69.0*,-7.1%,-22.8%,4.5%,21.1*
O=C(Nc1ccc2c(c1)C(=O)NC2=O)c1cccc(Cl)c1,-13.6%,-0.7,-12.0%,0.5%,1.2%,1.1
Cc1nn(C)cc1C(C)NC(=O)c1cc(COc2ccc(F)c(F)c2)on1 (stereo not drawn),-2.8%,18.4,-1.3%,0.0%,0.0%,33.1*
CC1CCc2c(sc(NC(=S)NC(=O)c3ccccc3)c2C#N)C1 (stereo not drawn),-7.7%,65.4*,-0.2%,-13.4%,9.6%,21.3*
CCOc1ccc(N(CC(=O)Nc2ccccc2CC)S(=O)(=O)c2c(C)noc2C)cc1,.,.,.,-4.6%,.,.
Cc1cc(Cl)c2oc(C(=O)N3CCN(c4cccc(C)n4)CC3)c(C)c2c1,-28.5%,.,-10.1%,5.3%,5.3%,46.6*
CN(CC(=O)Nc1ccc(F)cc1[N+](=O)[O-])C1CCS(=O)(=O)C1 (stereo not drawn),4.8%,.,.,1.1%,.,.
CCOc1ccc(NC(=O)NCc2ccco2)cc1,-1.4%,24.9,1.6%,2.8%,-2.9%,12.2*
C/C(=N\N=C\c1ccccc1F)c1nnn(-c2nonc2N)c1C,5.4%,80.3*,4.0%,1.4%,2.0%,16.1*
Cc1cccc2cc3c(nc12)-c1ccccc1C3=O,-4.7%,42.6*,-3.1%,-1.6%,2.2%,17.3*
O=C(Nc1ccc2c(c1)OCO2)c1cc(-c2ccccc2Cl)on1,5.9%,89.5*,-8.5%,-12.6%,-2.5%,23.9*
C/C(CC(=O)Nc1ccc(Cl)cn1)=N\NC(=O)Cc1cccs1,11.7%,26.1,-2.8%,-0.7%,3.3%,12.6*
CCCn1cnnc1CNC(=O)C1CCC(=O)N(CCc2cccc(F)c2)C1 (stereo not drawn),10.1%,-4.9,-4.3%,6.0%,-4.0%,-0.6
O=C(c1ccc2c(c1)N(Cc1ccc(Cl)cc1)C(=O)c1ccccc1S2(=O)=O)N1CCCC1,.,.,.,-7.8%,.,.
COC(=O)C1=C[C@@H](C(=O)OC)C2C3=C(C(=O)[C@@]2(C)NC(=O)c2ccccc2)[C@H](C)[C@@H]2C(=O)N(C)C(=O)[C@@H]2[C@@H]3C1 (stereo partly drawn),.,23.0,-9.0%,.,.,1.8
Cc1ccc(NC(=O)Nc2ccc(Cl)c(Cl)c2)nc1,1.7%,70.0*,0.7%,-1.8%,5.2%,32.3*
C/C(=N\NC(=O)COc1ccccc1F)c1cc2ccccc2o1,-9.5%,126.1*,4.5%,-2.2%,-5.5%,47.9*
COc1cc(/C=C(\C#N)C(=O)NCC2CCCO2)ccc1OC(C)C (stereo not drawn),-15.4%,91.7,0.4%,-2.0%,-0.2%,73.2*
SMILES,RE007 growth inh,Shiga inhibitor,FBPA Giardia inh,TbPYK inhibitor,LmPK inhibitor,CHX counter
CCOc1ccc(/C=N/Nc2ccc(Cl)nn2)c(O)c1,-5.6%,58.4*,7.7%,-2.6%,0.9%,7.1
CC(=O)Cn1nnc2sc3c(c2c1=O)CCC(C(C)(C)C)C3 (stereo not drawn),4.2%,88.0*,-2.1%,0.8%,7.2%,66.4*
COc1cccc(C(=O)NCCC2=CCCCC2)c1OC,-11.5%,108.2*,-1.8%,-3.8%,-4.8%,33.4*
Cc1ccc(C2/C(=C(/O)c3cnn(-c4ccccc4)c3C)C(=O)C(=O)N2CCCN2CCOCC2)o1 (stereo not drawn),.,54.4*,-29.3%,.,1.1%,33.8*
O=C(CN1CCN(c2ncc(C(F)(F)F)cc2Cl)CC1)N1CCN(c2ncc(C(F)(F)F)cc2Cl)CC1,-5.0%,-12.0,-9.4%,3.4%,8.9%,0.9
O=[N+]([O-])c1ccccc1-c1cc(-c2cc(Cl)ccc2O)n[nH]1,1.3%,50.4,3.9%,2.5%,2.9%,21.8*
CCOc1ccccc1-n1nnnc1SCc1nc2ccccc2s1,-15.0%,168.1*,-9.3%,-12.8%,1.6%,48.2*
Cc1ccc(NCC(=O)c2ccc(C)cc2)cc1,-26.6%,48.0*,-9.5%,6.2%,-1.3%,39.0*
Cc1ccc2c(COC(=O)CNC(=O)c3ccccc3)cc(=O)oc2c1,-9.0%,28.2,-1.9%,2.0%,1.1%,35.7*
O=C(c1noc2c1CCCC2)N1CCN(c2ccccc2)CC1,?,82.5,2.2%,3.0%,-9.8%,20.5*
Cc1ccc(NC(=O)Nc2ccc3c(c2)OCO3)nc1,48.7%,80.3*,0.7%,-3.7%,2.9%,21.5*
COC(=O)c1c(/N=C/N(C)C)sc2c1CCN(c1ncc(C(F)(F)F)cc1Cl)C2,?,4.8,-23.1%,-18.2%,11.0%,27.8*
Cc1ccc(NC(=S)Nc2cccc3cnccc23)cc1,-13.4%,20.2,?,-17.7%,-9.8%,25.7*
COc1cccc(N2C(=O)C3CCCN3C2=S)c1 (stereo not drawn),0.8%,-5.5,-0.2%,3.9%,-2.2%,-0.7
Cc1cc(C)cc(Nc2ncc3c(n2)CC(c2ccco2)CC3=O)c1 (stereo not drawn),-4.0%,-2.0,-3.8%,0.5%,-1.0%,7.1
C/C(=N/NC(=O)c1cccs1)c1ccco1,20.4%,94.9*,-0.1%,-14.4%,?,56.0*
Cc1cc(OCC(=O)N2CCc3ccccc3C2)c(C)cc1Br,-1.9%,40.5*,0.7%,-6.2%,4.7%,26.6*
Cc1ccc(C)c(NC(=O)c2nnn(Cc3ccc(F)cc3Cl)c2N)c1,.,.,.,-1.2%,.,.
O=C(CSc1ncn[nH]1)c1cccc([N+](=O)[O-])c1,1.8%,17.8,?,-11.1%,-4.9%,5.0
